From PubChem BioAssay come the findings set out here.

Active and inactive are the calls of the source.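 How the source made its calls, unless noted: active means inhibition at or above 50% at 10 µM; inactive means inhibition below 50%.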

Test [1] can be described thus: inhibitors of TNFa-induced NFkB p65 translocation, primary screen, imaging, HUVEC, MLSMR starter and 10KST1 sets (AID 438;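 active means inhibition above 20% together with a positive visual image hit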;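 further: compound added about 3h40 before a 20 min TNFalpha stimulation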;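 on inhibition: signal is the nuclear over cytoplasmic p65 intensity ratio per well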). The conditions noted are these: HUVEC TNFa-induced p65 nuclear translocation; cell count: measured here: nuclei count (cytotoxicity indicator), at 2.08 µM; inhibition: at 2 µM, stronger effect = higher value, 0% TNFa-plus-vehicle, 100% no-TNFa wells.
A short description of test [2]: reduction of polyQ htt aggregates in cells – imaging, exon1htt(103Q)mCFP cells, high-content imaging, primary screen (AID 483;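 active means visual image review flags a hit and inhibition of aggregation exceeds 20%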;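 further: compound exposure lasted 3 days before fixation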;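 on nuclei count: percent of the per-plate median nuclei count of sample wells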). The following applies: exon1htt(103Q)mCFP cell line, aggregate imaging, at 2 µM; inhibition of aggregation: stronger effect = higher value; nuclei count: measured here: cell count, toxicity.
Test [3] is described as follows: endothelial E-selectin expression blockers – imaging, HUVEC, immunofluorescence, MLSMR starter and 10KST1 sets, primary screen (AID 487;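 active means visually confirmed hit in the image check and inhibition above 20%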;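 on inhibition: signal is fraction of cell area covered by stained E-selectin grains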;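 on nuclei count: 100% = median nuclei count of all wells on the same plate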). The conditions noted are these: HUVEC TNFalpha-induced E-selectin immunofluorescence imaging, at 2 µM; inhibition: stronger effect = higher value; nuclei count: measured here: cell number, toxicity.
Test [4] addresses Voltage-gated potassium channel subunit beta-2 (Rattus norvegicus) (UniProt P62483). The test is described as follows: inhibitors of rat Kvbeta2 reductase activity – biochemical, NADPH fluorescence, primary screen (AID 622;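 active means fluorescence slope higher than the sample average by over 3 SD, cut at about -0.22 in these data, passing the limit was not always enough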;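 further: slope of raw intensity against log time taken from 70 to 1610 s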). The conditions noted are these: recombinant KvBeta, 4-cyanobenzaldehyde reduction, at 10 µM, stronger effect = higher value.
Test [5] has the same target. Nature of the test: enhancers of rat Kvbeta2 NADPH turnover – biochemical, NADPH fluorescence, primary screen (AID 623;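 active means NADPH fluorescence slope more negative than the mean of all samples by about 3 SD, 99.7% confidence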;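 further: fluorescence intensity change per second fitted from 20 to 320 s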). The following applies: Recombinant KvBeta, NADPH fluorescence decrease slope, 10 min; at 10 µM; stronger effect = lower value.
Test [6] deals with Alpha-2C adrenergic receptor (Homo sapiens) (UniProt P18825). The test is described as follows: compounds altering alpha2C-coupled GIRK flux – cell-based, HEK293 alpha2C/GIRK1/2, thallium flux, primary screen (AID 624;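 active means fluorescence slope after compound addition differing from the mean of all screened samples at 99.7% confidence, in either direction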;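 further: slope of fluorescence ratio to pre-addition baseline per second over 15 to 24 s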). The conditions noted are these: thallium flux BTC fluorescence, at 10 µM, actives lie on both sides.
Sequence of Alpha-2C adrenergic receptor (Homo sapiens) (P18825 whole entry, looked up): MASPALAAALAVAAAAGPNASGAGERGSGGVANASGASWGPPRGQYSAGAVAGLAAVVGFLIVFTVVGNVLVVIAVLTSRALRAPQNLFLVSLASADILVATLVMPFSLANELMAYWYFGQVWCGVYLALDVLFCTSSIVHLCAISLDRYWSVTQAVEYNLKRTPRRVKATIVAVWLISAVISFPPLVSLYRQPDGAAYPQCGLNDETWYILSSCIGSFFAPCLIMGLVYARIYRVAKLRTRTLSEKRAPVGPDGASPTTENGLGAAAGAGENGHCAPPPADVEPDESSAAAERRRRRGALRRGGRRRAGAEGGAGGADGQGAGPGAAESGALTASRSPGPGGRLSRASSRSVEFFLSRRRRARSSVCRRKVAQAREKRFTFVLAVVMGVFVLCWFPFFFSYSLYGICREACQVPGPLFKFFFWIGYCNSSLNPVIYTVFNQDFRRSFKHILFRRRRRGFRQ
A short description of test [7]: blockers of RIG-like receptor reporter activation – cell-based, Sendai virus stimulus, luciferase, 10K MLSCN set, TLR/RLR signaling modifier project, primary screen (AID 602276).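 Further: firefly luciferase from ISG56 promoter only with Renilla not read in this screen; 0% = Sendai virus plus DMSO and 100% = medium plus DMSO without virus.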 The following applies: HEK293 RL24 IRF3 luciferase reporter, at 10 µM, stronger effect = higher value. (In general: A reporter such as luciferase makes a cellular process visible.)
A short description of test [8]: TLR3 IRF3 reporter activation blockers – cell-based, poly I:C stimulus, luciferase, 10K MLSCN set, primary screen (AID 602277;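 active means inhibition of the reporter signal at or above 50%; inactive means inhibition below 50%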). The following applies: HEK293-TLR3 RL24 IRF3 luciferase reporter, at 10 µM, stronger effect = higher value.

Sequence of Voltage-gated potassium channel subunit beta-2 (Rattus norvegicus) (P62483 whole entry, looked up): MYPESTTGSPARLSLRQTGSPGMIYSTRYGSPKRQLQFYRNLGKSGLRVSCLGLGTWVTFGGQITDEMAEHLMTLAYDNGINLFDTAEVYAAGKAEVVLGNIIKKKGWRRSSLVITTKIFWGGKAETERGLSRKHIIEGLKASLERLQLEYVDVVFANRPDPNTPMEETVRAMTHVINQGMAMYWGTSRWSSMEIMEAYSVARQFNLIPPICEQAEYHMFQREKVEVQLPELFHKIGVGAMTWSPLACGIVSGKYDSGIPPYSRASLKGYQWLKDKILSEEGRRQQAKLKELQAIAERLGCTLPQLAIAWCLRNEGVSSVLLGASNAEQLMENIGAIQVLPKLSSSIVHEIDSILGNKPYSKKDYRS

For `CC(=O)NCc1nc2ccccc2n1C(C)C`, in test [1], the cell count came to 518. In addition, the inhibition (as a rule, the drop in the measured response relative to a control, in per cent) in test [1] is 13% (inactive); in test [3], 6.4% (inactive); in test [7], 7.73% (inactive); in test [8], 21.5% (inactive). Moreover, the inhibition of aggregation in test [2] was 15.8% (inactive). For the same molecule, the nuclei count in test [2] came out at 110%; in test [3], 119%. Moreover, in test [4], the fluorescence slope is -0.575 (inactive). Also, in test [5], the NADPH fluorescence slope was -3.7e-05 (inactive). Further, the slope in test [6] was 0.00817 (inactive).
For `COC(=O)c1c(C#N)c(N)nc2c1CCC2`, in test [1], the cell count is 474. The inhibition in test [1] was -0.6% (inactive); in test [3], 33.1% (inactive); in test [7], 9.2% (inactive); in test [8] it was 8.56% (inactive). The inhibition of aggregation in test [2] was 18.2% (inactive). The figures for the nuclei count in test [2] and in test [3] were 80.9% and 92.6%, respectively. In addition, the fluorescence slope in test [4] is -0.00808 (active). In addition, the NADPH fluorescence slope in test [5] is -2e-06 (inactive). In test [6], the slope was 0.00834 (inactive).
Consider `C/C=C(\C)c1nnc(NC(=O)C(C)C)s1`, for which the cell count in test [1] came to 382. The inhibition was -29% (inactive) in test [1], -50.6% (inactive) in test [3], -13.7% (inactive) in test [7] and -7.26% (inactive) in test [8]. Moreover, the inhibition of aggregation in test [2] was -12.2% (inactive). Besides, the nuclei count worked out at 98.7% in test [2] and 95.4% in test [3]. Also, the fluorescence slope in test [4] is -0.474 (inactive). Further, the NADPH fluorescence slope in test [5] was 2.8e-06 (inactive). The slope in test [6] was 0.00558 (inactive).
`O=S(=O)(c1ccc2c(c1)OCCO2)N1CCN(Cc2ccc3c(c2)OCO3)CC1`: in test [1], the cell count worked out at 632. For the same molecule, the inhibition in test [1] was 1.9% (inactive); in test [3], -24.5% (inactive); in test [7], 9.49% (inactive); in test [8] it was 25.6% (inactive). The inhibition of aggregation in test [2] is 0.7% (inactive). In addition, the nuclei count was 100% in test [2] and 113% in test [3]. Besides, in test [4], the fluorescence slope was -0.345 (inactive). Besides, the NADPH fluorescence slope in test [5] is -5.1e-05 (inactive). Besides, in test [6], the slope was 0.00449 (inactive).
Turning to `N#Cc1ccc(COC(=O)Cn2nnc(-c3ccccc3)n2)cc1`, the cell count in test [1] was 503. The inhibition was -15.2% (inactive) in test [1], -124% (inactive) in test [3], 9.56% (inactive) in test [7] and 19.4% (inactive) in test [8]. For the same molecule, the inhibition of aggregation in test [2] is -8.3% (inactive). Moreover, the nuclei count was found to be 98.8% in test [2] and 121% in test [3]. In addition, in test [4], the fluorescence slope is -0.614 (inactive). Moreover, the NADPH fluorescence slope in test [5] is -1.6e-05 (inactive). Moreover, the slope in test [6] was 0.00648 (inactive).
As to `COC(=O)CN(c1ccc(OC)cc1)S(=O)(=O)c1ccc(OC)c(OC)c1`, the cell count in test [1] is 669. The inhibition in test [1] was -4.7% (inactive); in test [3] it was -81.3% (inactive); in test [7], 10.6% (inactive); in test [8] it was 23.4% (inactive). Moreover, the inhibition of aggregation in test [2] is -13% (inactive). Besides, the nuclei count in test [2] worked out at 106%; in test [3] it was 139%. Further, the fluorescence slope in test [4] was -0.463 (inactive). The NADPH fluorescence slope in test [5] is -0.000101 (inactive). In test [6], the slope was 0.00514 (inactive).
On to `Cc1cc(C(=O)N2CCN(C/C=C/c3ccccc3)CC2)no1`, for which the cell count in test [1] came out at 242. Also, the inhibition in test [1] is 8.7% (inactive); in test [3] it was 11.3% (inactive); in test [7], 13% (inactive); in test [8], 25.3% (inactive). Besides, the inhibition of aggregation in test [2] is -4.4% (inactive). Moreover, the results for the nuclei count in test [2] and in test [3] were 101% and 98.6%, respectively. The fluorescence slope in test [4] is -0.465 (inactive). Moreover, the NADPH fluorescence slope in test [5] is 1.9e-06 (inactive). For the same molecule, the slope in test [6] is 0.0056 (inactive).
In the case of `CCOc1ccc2[nH]c(=O)c(C(c3nnnn3CC3CCCO3)N3CCc4ccccc4C3)cc2c1` (stereo not given), the cell count in test [1] was 702. Besides, the inhibition in test [1] was 12.9% (inactive); in test [3], -1.8% (inactive); in test [7] it was 20.7% (inactive); in test [8], 31.2% (inactive). Further, in test [2], the inhibition of aggregation is 3.6% (inactive). The nuclei count in test [2] stood at 69%; in test [3] it was 119%. The fluorescence slope in test [4] was -0.598 (inactive). Also, the NADPH fluorescence slope in test [5] is -8.5e-06 (inactive). In addition, the slope in test [6] is 0.00562 (inactive).
With `Cc1cccc(C2CC(c3ccc(Cl)cc3)Nc3nc(N)nn32)c1` (stereo not given), the cell count in test [1] is 598. Also, the inhibition in test [1] is -2.4% (inactive); in test [3], -0.5% (inactive); in test [7], 4.61% (inactive); in test [8] it was 25.1% (inactive). For the same molecule, the inhibition of aggregation in test [2] is 18.5% (inactive). For the same molecule, the nuclei count in test [2] amounted to 58.9%; in test [3], 102%. In test [4], the fluorescence slope was -0.525 (inactive). Moreover, the NADPH fluorescence slope in test [5] was -4.5e-05 (inactive). In addition, in test [6], the slope was 0.00816 (inactive).
For `CC(NS(=O)(=O)c1ccccc1)C(c1cccs1)N1CCN(C)CC1` (stereo not given), the cell count in test [1] was 445. Besides, the inhibition in test [1] is -6.7% (inactive); in test [3], -262% (inactive); in test [7] it was 20.5% (inactive); in test [8], 36.2% (inactive). In addition, the inhibition of aggregation in test [2] was -18.1% (inactive). The nuclei count in test [2] worked out at 111%; in test [3] it was 137%. The fluorescence slope in test [4] was -0.321 (inactive). For the same molecule, the NADPH fluorescence slope in test [5] was -9.7e-06 (inactive). Moreover, the slope in test [6] was 0.00347 (inactive).
